# Measured values taken from the supplement of paper PMC12282887.
# ± gives the standard deviation of the averaged measurements.
# Experiments:
# Assay in all cases: promoter activity interaction Z-score (Lux/OD deviation from empty-vector control); higher = stronger promoter induction by the compound
# [1] = tested on: E. coli BW25113 acrABp lux reporter
# How it was run: (§1)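 E. coli BW25113, as wild type or one of three single-gene deletion strains, carried low-copy luxCDABE promoter reporters and grew in 40 µl LB Lennox in 384-well plates at 37°C, with OD600 and luminescence read every 30 min for 12 h. Each compound was run at four 1:2 dilutions in biological duplicates, integration spanned 0–8 h for wild type and 1–9 h for deletion strains, and wells under 10% of the median growth value were dropped. The score is the Z-transformed residual of growth-normalised luminescence fitted against a control.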
# [2] = tested on: E. coli BW25113 marRABp lux reporter
# How it was run: as §1
# [3] = tested on: E. coli BW25113 micFp lux reporter
# How it was run: as §1
# [4] = tested on: E. coli BW25113 ompFp lux reporter
# How it was run: as §1
# [5] = tested on: E. coli BW25113 robp lux reporter
# How it was run: as §1
# [6] = tested on: E. coli BW25113 soxSp lux reporter
# How it was run: as §1
# [7] = tested on: E. coli BW25113 tolCp lux reporter
# How it was run: as §1
# [8] = 17.4 µg/ml, genetic background: wild type
# [9] = 17.4 µg/ml, genetic background: ΔmarA
# [10] = 17.4 µg/ml, genetic background: Δrob
# [11] = 17.4 µg/ml, genetic background: ΔsoxS
# [12] = 34.9 µg/ml, genetic background: wild type
# [13] = 34.9 µg/ml, genetic background: ΔmarA
# [14] = 34.9 µg/ml, genetic background: Δrob
# [15] = 34.9 µg/ml, genetic background: ΔsoxS
# [16] = 69.8 µg/ml, genetic background: wild type
# [17] = 69.8 µg/ml, genetic background: ΔmarA
# [18] = 69.8 µg/ml, genetic background: Δrob
# [19] = 69.8 µg/ml, genetic background: ΔsoxS
# [20] = 139.6 µg/ml, genetic background: wild type
# [21] = 139.6 µg/ml, genetic background: ΔmarA
# [22] = 139.6 µg/ml, genetic background: Δrob
# [23] = 139.6 µg/ml, genetic background: ΔsoxS
smiles,measurement,setting,value
Nc1ccn(C[C@@H](CO)OCP(=O)(O)O)c(=O)n1 [Cidofovir],promoter activity interaction Z-score,[1]; [8],-0.283 ± 0.054
same,promoter activity interaction Z-score,[1]; [9],0.149 ± 0.3
same,promoter activity interaction Z-score,[1]; [10],-0.0654 ± 0.1
same,promoter activity interaction Z-score,[1]; [11],-0.0538 ± 0.14
same,promoter activity interaction Z-score,[1]; [12],0.196 ± 0.13
same,promoter activity interaction Z-score,[1]; [13],-0.657 ± 0.64
same,promoter activity interaction Z-score,[1]; [14],0.0446 ± 0.2
same,promoter activity interaction Z-score,[1]; [15],0.215 ± 0.4
same,promoter activity interaction Z-score,[1]; [16],0.219 ± 0.079
same,promoter activity interaction Z-score,[1]; [17],0.553 ± 0.79
same,promoter activity interaction Z-score,[1]; [18],-0.00642 ± 0.084
same,promoter activity interaction Z-score,[1]; [19],0.0852 ± 0.5
same,promoter activity interaction Z-score,[1]; [20],0.22 ± 0.15
same,promoter activity interaction Z-score,[1]; [21],-0.132 ± 0.17
same,promoter activity interaction Z-score,[1]; [22],0.233 ± 0.03
same,promoter activity interaction Z-score,[1]; [23],0.385 ± 0.26
same,promoter activity interaction Z-score,[2]; [8],-0.0416 ± 0.17
same,promoter activity interaction Z-score,[2]; [9],-0.106 ± 0.11
same,promoter activity interaction Z-score,[2]; [10],-0.0241 ± 0.025
same,promoter activity interaction Z-score,[2]; [11],0.0975 ± 0.049
same,promoter activity interaction Z-score,[2]; [12],0.263 ± 0.48
same,promoter activity interaction Z-score,[2]; [13],-0.336 ± 0.093
same,promoter activity interaction Z-score,[2]; [14],0.0475 ± 0.0048
same,promoter activity interaction Z-score,[2]; [15],-0.0388 ± 0.24
same,promoter activity interaction Z-score,[2]; [16],-0.235 ± 0.23
same,promoter activity interaction Z-score,[2]; [17],-0.157 ± 0.23
same,promoter activity interaction Z-score,[2]; [18],-0.0863 ± 0.087
same,promoter activity interaction Z-score,[2]; [19],0.0268 ± 0.12
same,promoter activity interaction Z-score,[2]; [20],0.0629 ± 0.086
same,promoter activity interaction Z-score,[2]; [21],-0.277 ± 0.08
same,promoter activity interaction Z-score,[2]; [22],0.278 ± 0.14
same,promoter activity interaction Z-score,[2]; [23],0.18 ± 0.28
same,promoter activity interaction Z-score,[3]; [8],0.0224 ± 0.19
same,promoter activity interaction Z-score,[3]; [9],0.0154 ± 0.092
same,promoter activity interaction Z-score,[3]; [10],-0.0713 ± 0.17
same,promoter activity interaction Z-score,[3]; [11],0.11 ± 0.48
same,promoter activity interaction Z-score,[3]; [12],-0.0338 ± 0.16
same,promoter activity interaction Z-score,[3]; [13],-0.00819 ± 0.0042
same,promoter activity interaction Z-score,[3]; [14],-0.103 ± 0.19
same,promoter activity interaction Z-score,[3]; [15],-0.106 ± 0.1
same,promoter activity interaction Z-score,[3]; [16],-0.121 ± 0.16
same,promoter activity interaction Z-score,[3]; [17],-0.0731 ± 0.046
same,promoter activity interaction Z-score,[3]; [18],-0.0746 ± 0.21
same,promoter activity interaction Z-score,[3]; [19],-0.0778 ± 0.17
same,promoter activity interaction Z-score,[3]; [20],-0.297 ± 0.16
same,promoter activity interaction Z-score,[3]; [21],-0.185 ± 0.15
same,promoter activity interaction Z-score,[3]; [22],-0.00734 ± 0.29
same,promoter activity interaction Z-score,[3]; [23],-0.28 ± 0.054
same,promoter activity interaction Z-score,[4]; [8],-0.101 ± 0.21
same,promoter activity interaction Z-score,[4]; [9],-0.0401 ± 0.19
same,promoter activity interaction Z-score,[4]; [10],-0.282 ± 0.46
same,promoter activity interaction Z-score,[4]; [11],0.292 ± 0.4
same,promoter activity interaction Z-score,[4]; [12],0.3 ± 0.056
same,promoter activity interaction Z-score,[4]; [13],-0.163 ± 0.48
same,promoter activity interaction Z-score,[4]; [14],0.122 ± 0.34
same,promoter activity interaction Z-score,[4]; [15],0.493 ± 0.19
same,promoter activity interaction Z-score,[4]; [16],0.00967 ± 0.29
same,promoter activity interaction Z-score,[4]; [17],-0.0743 ± 0.39
same,promoter activity interaction Z-score,[4]; [18],-0.0183 ± 0.51
same,promoter activity interaction Z-score,[4]; [19],0.835 ± 0.063
same,promoter activity interaction Z-score,[4]; [20],0.281 ± 0.35
same,promoter activity interaction Z-score,[4]; [21],0.0677 ± 0.43
same,promoter activity interaction Z-score,[4]; [22],1.05 ± 0.56
same,promoter activity interaction Z-score,[4]; [23],0.354 ± 0.32
same,promoter activity interaction Z-score,[5]; [8],0.0479 ± 0.44
same,promoter activity interaction Z-score,[5]; [9],-0.325 ± 0.089
same,promoter activity interaction Z-score,[5]; [10],-0.283 ± 0.23
same,promoter activity interaction Z-score,[5]; [11],0.755 ± 0.19
same,promoter activity interaction Z-score,[5]; [12],0.8822 ± 0.0041
same,promoter activity interaction Z-score,[5]; [13],-0.684 ± 0.34
same,promoter activity interaction Z-score,[5]; [14],0.316 ± 0.54
same,promoter activity interaction Z-score,[5]; [15],0.739 ± 0.8
same,promoter activity interaction Z-score,[5]; [16],-0.0584 ± 0.52
same,promoter activity interaction Z-score,[5]; [17],-0.117 ± 0.21
same,promoter activity interaction Z-score,[5]; [18],0.528 ± 1.2
same,promoter activity interaction Z-score,[5]; [19],0.716 ± 0.15
same,promoter activity interaction Z-score,[5]; [20],0.0675 ± 0.18
same,promoter activity interaction Z-score,[5]; [21],-0.557 ± 0.22
same,promoter activity interaction Z-score,[5]; [22],0.839 ± 0.21
same,promoter activity interaction Z-score,[5]; [23],0.434 ± 0.44
same,promoter activity interaction Z-score,[6]; [8],0.0175 ± 0.013
same,promoter activity interaction Z-score,[6]; [9],0.0495 ± 0.085
same,promoter activity interaction Z-score,[6]; [10],-0.108 ± 0.04
same,promoter activity interaction Z-score,[6]; [11],0.122 ± 0.064
same,promoter activity interaction Z-score,[6]; [12],-0.0402 ± 0.16
same,promoter activity interaction Z-score,[6]; [13],0.0487 ± 0.082
same,promoter activity interaction Z-score,[6]; [14],0.0552 ± 0.025
same,promoter activity interaction Z-score,[6]; [15],0.246 ± 0.033
same,promoter activity interaction Z-score,[6]; [16],-0.0559 ± 0.065
same,promoter activity interaction Z-score,[6]; [17],0.167 ± 0.11
same,promoter activity interaction Z-score,[6]; [18],-0.0558 ± 0.063
same,promoter activity interaction Z-score,[6]; [19],0.254 ± 0.11
same,promoter activity interaction Z-score,[6]; [20],0.021 ± 0.14
same,promoter activity interaction Z-score,[6]; [21],-0.0152 ± 0.023
same,promoter activity interaction Z-score,[6]; [22],0.0293 ± 0.054
same,promoter activity interaction Z-score,[6]; [23],-0.0927 ± 0.013
same,promoter activity interaction Z-score,[7]; [8],0.134 ± 0.031
same,promoter activity interaction Z-score,[7]; [9],0.258 ± 0.13
same,promoter activity interaction Z-score,[7]; [10],-0.735 ± 1.3
same,promoter activity interaction Z-score,[7]; [11],-0.0946 ± 0.53
same,promoter activity interaction Z-score,[7]; [12],-0.218 ± 0.42
same,promoter activity interaction Z-score,[7]; [13],-0.677 ± 0.19
same,promoter activity interaction Z-score,[7]; [14],0.0662 ± 0.039
same,promoter activity interaction Z-score,[7]; [15],1.55 ± 0.98
same,promoter activity interaction Z-score,[7]; [16],-0.434 ± 0.14
same,promoter activity interaction Z-score,[7]; [17],-0.318 ± 0.84
same,promoter activity interaction Z-score,[7]; [18],-0.696 ± 1
same,promoter activity interaction Z-score,[7]; [19],-0.168 ± 1
same,promoter activity interaction Z-score,[7]; [20],-0.582 ± 0.18
same,promoter activity interaction Z-score,[7]; [21],-0.123 ± 0.94
same,promoter activity interaction Z-score,[7]; [22],0.23 ± 0.54
same,promoter activity interaction Z-score,[7]; [23],-0.453 ± 0.91
